Source: PubChem BioAssay (National Center for Advancing Translational Sciences (NCATS))
SMN2 splice up: increases expression of the SMN2 splice variant | actives 2.8% (n = 210,000) | HEK293 SMN2-luciferase splicing reporter, luminescence, 30-36 h | Potency, µM (doses to about 46.1 µM), usual class: activators | AID 1458; note: nearly all actives have a fitted effect of over 55% in size
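HEK293 cells carry an SMN2 […]–luciferase reporter in which exon 7 inclusion puts luciferase in frame. Cells were plated 10-12 h before compound addition, then incubated 30-36 h at 37C. ONE-Glo luminescence was read; sodium butyrate at 4.5 mM final served as control.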
Rab9 promoter act: Rab9 promoter activation; actives 2.8% (n = 320,000); Huh7 Rab9 promoter-luciferase reporter, luminescence, 24 h; Potency, µM (series often up to 9.22 µM), actives largely listed as activators; AID 485297; note: nearly all actives have a fitted effect of over 60% in size
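Luciferase signal after 10 min detection reagent at ambient indicates Rab9 promoter upregulation; stably transfected Huh7 cells were treated 24 h with compound in DMSO at 37 °C, 5% CO2.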
Luc counter: Kinase-Glo luciferase inhibition (counter-screen). actives 0.28% (n = 200,000). Kinase-Glo luciferase, ATP luminescence, 8 min. Q27757. AID 1379. Potency, µM (top dose mostly 38.3 µM), hits mostly inhibitors; note: nearly all actives have a fitted effect of over 60% in size
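Recombinant Kinase-Glo luciferase, 10 uM ATP (linear range), luciferin; imidazole pH 7.2 / KCl / MgCl2 / Tween / BSA buffer; 8 min RT; luminescence.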
FLuc counter: counter-screen for miR-21 project: firefly luciferase inhibitors or activators. P08659. purified FLuc, Km substrates, luminescence inhibition. Potency, µM (highest dose often 57.5 µM), usual class: inhibitors. actives 6.9% (n = 360,000). AID 588342; note: nearly all actives have a fitted effect of over 55% in size
Target sequence (P08659 whole entry, looked up): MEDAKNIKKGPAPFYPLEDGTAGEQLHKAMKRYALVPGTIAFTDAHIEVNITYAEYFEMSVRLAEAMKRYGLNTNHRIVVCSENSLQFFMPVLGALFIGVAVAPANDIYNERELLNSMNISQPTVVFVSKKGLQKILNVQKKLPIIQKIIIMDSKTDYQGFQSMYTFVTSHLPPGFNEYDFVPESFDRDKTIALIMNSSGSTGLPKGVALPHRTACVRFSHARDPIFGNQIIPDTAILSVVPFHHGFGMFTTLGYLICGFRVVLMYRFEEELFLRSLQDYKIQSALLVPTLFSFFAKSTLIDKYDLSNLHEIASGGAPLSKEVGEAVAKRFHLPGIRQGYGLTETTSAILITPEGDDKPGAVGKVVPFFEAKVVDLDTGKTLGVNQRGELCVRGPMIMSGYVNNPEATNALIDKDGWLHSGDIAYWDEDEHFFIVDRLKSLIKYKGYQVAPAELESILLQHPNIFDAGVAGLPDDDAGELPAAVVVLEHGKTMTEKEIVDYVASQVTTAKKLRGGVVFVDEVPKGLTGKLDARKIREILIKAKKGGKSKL
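Biochemical qHTS of compounds, final roughly 60 µM downward over six points, against 10 nM purified firefly luciferase using Km concentrations of substrates (10 uM D-luciferin, 10 uM ATP) in Tris acetate pH 7.5 buffer; luminescence output.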
NPC1 promoter act: NPC1 promoter activation. Huh7 NPC1 promoter luciferase reporter, 24 h. Potency, µM (top dose mostly 9.22 µM), most hits filed as activators. actives 2.4% (n = 320,000). AID 485313; note: nearly all actives have a fitted effect of over 60% in size
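Huh7 reporter cells (NPC1 promoter driving luciferase) are dosed with compound for 24 h at 37 °C, 5% CO2; luciferase detection reagent is then added and luminescence measured after 10 min at ambient temperature.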
ELG1 genotoxic: inducers of genotoxicity in HEK293T ELG1-luciferase cells; Potency, µM (titrated, usually from 46 µM), actives largely listed as activators; HEK293T ELG1-luciferase reporter, luminescence, 16 h; actives 1.3% (n = 330,000); note: nearly all actives have a fitted effect of over 60% in size
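HEK293T cells expressing luciferase-tagged ELG1 were treated with compound or DMSO for 16 hr at 37°C. Luciferase activity was then read after 30 min with ONE-Glo at room temperature; rising signal flags genetic stress.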
Numbers stand for hits. An excerpt weighted towards active compounds, which were near 7.4% of everything screened. Calls come from the whole dose curve; as a rule, active = well fitted curve in the direction sought with a large enough effect; inconclusive = small, poorly fitted or top-dose-only effect, or another doubt; inactive = no such curve, though single readings can be large; an effect the other way counts as inactive or inconclusive.

What do the screens show for `CCOc1ccccc1N(CC(=O)NC1CCCC1)C(=O)CNC(=O)c1cccs1`?
Rab9 promoter act: inactive; FLuc counter: inactive; NPC1 promoter act: inactive; ELG1 genotoxic: inactive

How did COc1ccc(C(=O)Oc2ccc(/C=N/O)cc2)cc1 do in these assays?
SMN2 splice up: inactive; Rab9 promoter act: inactive; Luc counter: inactive; FLuc counter: 6µM; NPC1 promoter act: inactive; ELG1 genotoxic: inactive

Results for COc1ccc(/C=C(/C(=O)c2cccs2)N2C=CC=CC2=C(C#N)C#N)cc1 ?
Rab9 promoter act: inactive; FLuc counter: 13µM; NPC1 promoter act: inactive; ELG1 genotoxic: inconclusive

What do the screens show for `CCn1c(-c2cc(-c3ccccc3OC)nc3ccccc23)n[nH]c1=S`?
SMN2 splice up: inactive; Rab9 promoter act: inactive; Luc counter: inactive; FLuc counter: inactive; NPC1 promoter act: inactive; ELG1 genotoxic: inactive

Results for O=C(CN1C(=O)CC(c2ccccc2)S(=O)(=O)c2ccccc21)N1CCCCC1 (stereo not drawn) ?
SMN2 splice up: inactive; Rab9 promoter act: inactive; Luc counter: inactive; FLuc counter: inactive; NPC1 promoter act: inactive; ELG1 genotoxic: inactive

Results for CC(C)c1cc(=O)n2[nH]c(N)nc2n1 ?
SMN2 splice up: inactive; Rab9 promoter act: inactive; Luc counter: inactive; FLuc counter: inactive; NPC1 promoter act: inactive; ELG1 genotoxic: inactive

How did N/C(=N\OC(=O)C1CCCCC1)c1ccncc1 do in these assays?
Rab9 promoter act: inactive; Luc counter: inactive; FLuc counter: inconclusive; NPC1 promoter act: inactive; ELG1 genotoxic: inactive

What do the screens show for `Cc1cccc(Oc2ccc3c(c2)Oc2ccccc2NC3=O)c1`?
SMN2 splice up: inactive; FLuc counter: inactive

Results for CN(C)C(=O)c1ccc(-c2nc(N(C)C)c3ccccc3n2)cc1 ?
SMN2 splice up: inactive; Luc counter: 11.2µM

Results for CN(C)S(=O)(=O)c1ccc(N2CCCC2)c(C(=O)NC2CCC(O)CC2)c1 (stereo not drawn) ?
Rab9 promoter act: inactive; FLuc counter: inactive; NPC1 promoter act: inactive; ELG1 genotoxic: inactive

Results for c1ccc(C(Cc2nc(-c3cccnc3)no2)c2ccccc2)cc1 ?
SMN2 splice up: inactive; Rab9 promoter act: inactive; Luc counter: inactive; FLuc counter: inactive; NPC1 promoter act: inactive; ELG1 genotoxic: inactive

How did COc1ccccc1/C=C1/C(=O)N(c2ccc([N+](=O)[O-])cc2)N=C1C do in these assays?
Rab9 promoter act: inactive; FLuc counter: inconclusive; NPC1 promoter act: inactive; ELG1 genotoxic: inactive

Results for COC(=O)CSc1nnc(SCc2ccccc2)s1 ?
SMN2 splice up: inactive; Rab9 promoter act: inactive; Luc counter: inactive; FLuc counter: 19µM; NPC1 promoter act: inactive; ELG1 genotoxic: inactive

Results for O=C(O)c1cc(/C=C/c2ccc(N3CCOCC3)cc2)nc2ccccc12 ?
SMN2 splice up: inconclusive; Rab9 promoter act: inconclusive; Luc counter: 11µM; FLuc counter: 0.48µM; NPC1 promoter act: inconclusive; ELG1 genotoxic: inactive

How did Cc1ccc(CNc2ccc3c(c2)ncn3C(C)(C)C)cc1 do in these assays?
SMN2 splice up: 10µM; Rab9 promoter act: 3.98µM; Luc counter: inactive; FLuc counter: 9.53µM; NPC1 promoter act: 1.78µM; ELG1 genotoxic: inconclusive

Results for c1ccc(-n2ncc3c(N4CCC5(CC4)OCCO5)ncnc32)cc1 ?
SMN2 splice up: 12.6µM; Rab9 promoter act: inconclusive; Luc counter: inactive; FLuc counter: 13.5µM; NPC1 promoter act: 2.51µM; ELG1 genotoxic: 4.11µM

Results for Cc1ccc(Cl)cc1NC(=O)CCc1c(C)nc2c3cccnc3nn2c1C ?
SMN2 splice up: inactive; FLuc counter: inactive

How did CCOc1ccc(-c2cc(NC(=O)Nc3ccc(Cl)cc3)c(C(=O)OC)s2)cc1 do in these assays?
SMN2 splice up: inactive; FLuc counter: inactive

What do the screens show for `CCOC(=O)C1CCN(C(=O)CCc2c(C)nc3cc(-c4ccccc4)nn3c2C)CC1`?
SMN2 splice up: inactive; Rab9 promoter act: inactive; Luc counter: inactive; FLuc counter: inconclusive; NPC1 promoter act: inactive; ELG1 genotoxic: inactive

Results for COC(=O)c1ccc(COc2ccc(C=O)cc2)o1 ?
Rab9 promoter act: inactive; FLuc counter: inactive; NPC1 promoter act: inactive; ELG1 genotoxic: inactive

How did COC(=O)c1cc2c(=O)c3ccccc3oc2nc1/C=C/N(C)C do in these assays?
Rab9 promoter act: inactive; FLuc counter: inconclusive; NPC1 promoter act: inactive; ELG1 genotoxic: inactive

How did CCN(CC)S(=O)(=O)c1cccc(C(=O)N/N=C/c2cccc(O)c2O)c1 do in these assays?
SMN2 splice up: inactive; Rab9 promoter act: inactive; Luc counter: inactive; FLuc counter: 8.49µM; NPC1 promoter act: inactive; ELG1 genotoxic: inconclusive

What do the screens show for `O=c1c2cc([N+](=O)[O-])cc([N+](=O)[O-])c2[nH]n1-c1ccccc1`?
Rab9 promoter act: inactive; FLuc counter: 11µM; NPC1 promoter act: inactive; ELG1 genotoxic: inactive

What do the screens show for `Nc1nc2c(s1)CC(c1ccccc1)CC2` (stereo not drawn)?
SMN2 splice up: inactive; Rab9 promoter act: inactive; Luc counter: inactive; FLuc counter: 24µM; NPC1 promoter act: inactive; ELG1 genotoxic: inactive

What do the screens show for `Cc1ccc(C(=O)CSc2nnc(C3CC3)n2C2CC2)s1`?
Rab9 promoter act: inconclusive; FLuc counter: 19µM; NPC1 promoter act: inconclusive; ELG1 genotoxic: inconclusive

How did CCCCOc1ccc(C(=O)NCC(=O)NCC2CCCO2)cc1 (stereo not drawn) do in these assays?
Rab9 promoter act: inactive; FLuc counter: inactive; NPC1 promoter act: inactive; ELG1 genotoxic: inactive

Results for COc1cccc(C(=O)NC(=S)Nc2ccc(Cl)c(C(=O)O)c2)c1 ?
SMN2 splice up: inactive; Luc counter: inactive; FLuc counter: inconclusive

What do the screens show for `COCC(C)N=C1NN=C(c2c[nH]c3ccccc23)CS1` (stereo not drawn)?
Rab9 promoter act: inconclusive; Luc counter: inactive; FLuc counter: 21µM; NPC1 promoter act: inactive; ELG1 genotoxic: inconclusive

How did O=C(NCc1ccc(F)cc1)C(=O)NCC1OCCN1C(=O)c1cccs1 (stereo not drawn) do in these assays?
SMN2 splice up: inactive; Rab9 promoter act: inactive; Luc counter: inactive; FLuc counter: inactive; NPC1 promoter act: inactive; ELG1 genotoxic: inactive

What do the screens show for `Cc1cccc(OCCn2c(=O)n(C)c3ccccc32)c1`?
SMN2 splice up: 12.6µM; Rab9 promoter act: 1.78µM; Luc counter: inactive; FLuc counter: 15.1µM; NPC1 promoter act: 3.16µM; ELG1 genotoxic: 6.51µM

Results for NC(=O)c1cccnc1Oc1ccc(Cl)cc1Cl ?
Rab9 promoter act: inactive; FLuc counter: inactive; NPC1 promoter act: inactive; ELG1 genotoxic: inactive

What do the screens show for `O=C(Nc1ccccc1C(=O)O)c1cccc(NC(=O)c2ccco2)c1`?
Rab9 promoter act: inactive; FLuc counter: 15µM; NPC1 promoter act: inactive; ELG1 genotoxic: inactive
